Assay [1] has as its target T1, Aspartate--tRNA(Asp/Asn) ligase (Mycobacterium tuberculosis (strain ATCC 25618 / H37Rv)) (UniProt P9WFW3). Further: in the data most compounds retested in dose-response had high values.
T1 sequence (whole entry): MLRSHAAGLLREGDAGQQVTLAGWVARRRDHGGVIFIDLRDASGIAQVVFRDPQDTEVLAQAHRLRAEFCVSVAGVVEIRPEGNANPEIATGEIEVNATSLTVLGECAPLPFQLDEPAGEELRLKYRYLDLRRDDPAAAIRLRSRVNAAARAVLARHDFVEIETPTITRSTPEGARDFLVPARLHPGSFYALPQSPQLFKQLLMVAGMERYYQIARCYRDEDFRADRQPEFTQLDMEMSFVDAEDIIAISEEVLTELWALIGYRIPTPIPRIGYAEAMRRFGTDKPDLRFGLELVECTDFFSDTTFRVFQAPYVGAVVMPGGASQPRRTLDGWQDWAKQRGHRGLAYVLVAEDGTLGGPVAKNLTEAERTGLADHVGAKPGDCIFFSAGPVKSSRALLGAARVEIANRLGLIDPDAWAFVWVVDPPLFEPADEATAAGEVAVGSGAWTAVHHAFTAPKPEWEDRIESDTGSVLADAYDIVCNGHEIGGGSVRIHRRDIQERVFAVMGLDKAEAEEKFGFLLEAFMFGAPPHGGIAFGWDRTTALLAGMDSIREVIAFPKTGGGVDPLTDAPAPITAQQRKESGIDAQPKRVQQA
Description: Assay for Asp RNA synthetase-1 from Mycobacterium tuberculosis. Conditions: 30 µM. The format is functional. The arrangement: scale not given: direction of the effect not stated beside the values.

Assay [2] has as its target Shiga toxin 2 (Escherichia coli O157:H7) (UniProt P09385+P09386). In words: E. coli 0.157:H7 Shiga Toxin SOP - stx2 screening assay. The format is functional. Also on record: scale not given: direction of the effect not stated beside the values. Conditions: 30 µM.

Take `CC(Cn1cccn1)NC(=O)NCc1cccnc1OC1CCCC1` (centres undefined): the Percent Effect was -4.78% in assay [1] and -7.65% in assay [2].

Take `Cc1cc(C)n(C2CN(CC(=O)NCC(C)(C)N3CCOCC3)C2)n1`: the Percent Effect in assay [1] was -2.72%; in assay [2] it was -13.3%.

As for `CCN(CC)C(=O)c1cc(C2CCCN2C)ccn1` (centres undefined), the Percent Effect in assay [1] came to 4.39%; in assay [2], 1.51%.

For the compound `Cc1nc(CC(=O)N2CCCN(c3ccc(C#N)cc3)CC2)cs1`, the figures for the Percent Effect in assay [1] and in assay [2] were -8.71% and -26.6%, respectively.

For `COc1c(CNCc2ccc(C(=O)N(C)C)cc2)c(C)nn1C`, the Percent Effect in assay [1] is 2.9%; in assay [2] it was -13.9%.

`Cc1ccc(N2CCN(C(=O)COc3nccc(C)n3)CC2)nn1`: the Percent Effect in assay [1] was -6.35%; in assay [2] it was -50.4%.

As to `COCCN1C(=O)C[C@@H]2[C@H]1CCN2C(=O)COc1ccccc1`, the Percent Effect is -2.36% in assay [1] and -1.37% in assay [2].

In the case of `CC(C)Cc1noc(CN2CCN(c3nccs3)CC2)n1`, the Percent Effect in assay [1] was -4.73%; in assay [2] it was 11.6%.

For the compound `CC(C)c1noc(CN2CCN(C(=O)c3ccccc3F)CC2)n1`, the values for the Percent Effect in assay [1] and in assay [2] were -2.91% and 12.1%, respectively.

Regarding `O=C(CCc1cc2n(n1)CCCN(C(=O)c1cccnc1)C2)NC1CC1`, the figures for the Percent Effect in assay [1] and in assay [2] were -2.01% and -9.98%, respectively.

In the case of `Cc1ccc(-c2nnc(CNCCn3cc(C)cn3)o2)cc1`, the values for the Percent Effect in assay [1] and in assay [2] were 2.15% and -42%, respectively.

Turning to `COc1ccc2c(c1)OCC(CNC(=O)c1ccc(=O)n(C)c1)C2` (centres undefined), the figures for the Percent Effect in assay [1] and in assay [2] were -0.474% and 0.424%, respectively.

Turning to `CS(=O)(=O)CCC(=O)NC1(c2cccc(Br)c2)CC1`, the Percent Effect in assay [1] came to 5.45%; in assay [2], 3.23%.

In the case of `CCc1nc(C2CCCN2Cc2nnc(Cc3ccccc3)o2)no1` (centres undefined), the Percent Effect was -0.231% in assay [1] and 6.08% in assay [2].

As to `COCCN1C[C@H]2CC[C@@]3(N=C(C)N(CC4CC4)C3=O)[C@H]2C1`, the Percent Effect in assay [1] was 4.94%; in assay [2], -12.7%.

Consider `CCn1nnc2cc(C(=O)N3CCCC3Cn3cc(C)cn3)ccc21` (centres undefined), for which the Percent Effect is -2.54% in assay [1] and 0.821% in assay [2].

For `CCSCCC(=O)NS(=O)(=O)c1ccc2c(c1)OCCO2`, the Percent Effect in assay [1] is -0.722%; in assay [2], -25.1%.

Turning to `CN1CCCC1c1ccc(C(=O)N2CCc3ccccc3C2)s1` (centres undefined), the Percent Effect in assay [1] is -5.54%; in assay [2], -38.1%.

For `Cc1cnn(C2CCCN(C(=O)c3ccc(N(C)C)nn3)C2)c1` (centres undefined), the Percent Effect is -1.49% in assay [1] and -0.265% in assay [2].

As to `CC(NC(=O)NCc1ccoc1)c1ccc2c(c1)CCC(=O)N2` (centres undefined), the figures for the Percent Effect in assay [1] and in assay [2] were -9.2% and -43.2%, respectively.

In the case of `O=C(NCCCNC(=O)c1cccc(O)c1)Nc1ccc(F)cc1F`, the Percent Effect in assay [1] is -6.98%; in assay [2] it was -56%.

`O=C1CC(c2ccncc2)C2(CCN(C(=O)c3ccc[nH]3)CC2)N1` (centres undefined): the Percent Effect is -0.81% in assay [1] and -8.09% in assay [2].

As to `CCc1cnc(CN(C(C)=O)C2CCN(CCS(C)(=O)=O)C2)o1` (centres undefined), the figures for the Percent Effect in assay [1] and in assay [2] were -3.9% and -0.798%, respectively.

As for `COc1ccc(CN2CCn3cc(CN4CCN(C)CC4)nc3C2)cc1`, the results for the Percent Effect in assay [1] and in assay [2] were -1.67% and 10.3%, respectively.

Turning to `Cc1nn(CC(C)C)c(N(C)C)c1CNCc1cccnc1N(C)C`, the Percent Effect in assay [1] was determined as 0.161%; in assay [2], 24.5%.

With `Cc1nnc2n1CCN(C(=O)COCCOc1ccccc1)C2`, the values for the Percent Effect in assay [1] and in assay [2] were -0.422% and -37.2%, respectively.

As for `O=C(c1n[nH]c(=O)c2ccccc12)N1CCCCC1c1ccn[nH]1` (centres undefined), the Percent Effect in assay [1] was -1.09%; in assay [2], 17.2%.

In the case of `Cc1nn(CC(=O)N2CCN(c3ccccc3F)CC2)c(C)c1Cl`, the values for the Percent Effect in assay [1] and in assay [2] were 8.8% and -39.1%, respectively.

On to `c1cnc(N2CCC3(CCN(Cc4ccncc4)CC3)CC2)nc1`, for which the Percent Effect in assay [1] is -2.46%; in assay [2] it was 1.18%.

Take `Cc1nc(CN2CCC(C(=O)O)(n3ccc(-c4ccco4)n3)CC2)co1`: the Percent Effect in assay [1] was -1.98%; in assay [2] it was -9.21%.

`COc1ccccc1C(O)CNCc1c(C(C)C)nn(C)c1N(C)C` (centres undefined): the Percent Effect in assay [1] is -6.86%; in assay [2], 9.26%.

Turning to `CN(C)CCN1CCCC12CCN(C(=O)c1cccn1C)CC2`, the results for the Percent Effect in assay [1] and in assay [2] were -5.96% and -0.241%, respectively.

Turning to `Cc1cc(-c2cnc(N3CCNC(=O)C3)nc2-c2cccnc2C)on1`, the Percent Effect in assay [1] was -4.46%; in assay [2], -9.56%.

On to `CS(=O)(=O)NC1CCCN(C(=O)NCc2cccnc2)C1` (centres undefined), for which the results for the Percent Effect in assay [1] and in assay [2] were -0.548% and 26.7%, respectively.

For the compound `O=C(c1ccccn1)N1Cc2nccn2CC(CN2CCOCC2)C1` (centres undefined), the results for the Percent Effect in assay [1] and in assay [2] were 11.5% and -21.6%, respectively.

As to `Cc1cc(C)nc(Nc2cc(C3CCCN(C)C3)nc(C)n2)n1` (centres undefined), the Percent Effect in assay [1] was 0.64%; in assay [2], -0.428%.

For the compound `CC(C)c1nn(C)c(N(C)C)c1CNCCC(=O)N(C)C`, the Percent Effect in assay [1] is -4.3%; in assay [2], 10.1%.

On to `Cc1ncsc1CN1CC[C@H]2OCC[C@@]2(C(=O)NC(C)C)C1`, for which the Percent Effect was 2.43% in assay [1] and -7.46% in assay [2].

For the compound `CCN1CCN(C(=O)c2nc(C)n(-c3ccccc3Cl)n2)CC1`, the values for the Percent Effect in assay [1] and in assay [2] were -3.15% and 0.607%, respectively.

For the compound `CC(C)NC(=O)C1CN(C(=O)c2ccc(F)cc2)CC12CCOCC2` (centres undefined), the Percent Effect in assay [1] was 0.581%; in assay [2], -56%.

Take `Cc1ccoc1-c1nnc(CNCCn2cccn2)o1`: the Percent Effect in assay [1] is 0.914%; in assay [2], -39.9%.

With `CNC(=O)Cc1ccc(NC(=O)NC(C)C(C)C)cc1` (centres undefined), the Percent Effect was -6.08% in assay [1] and -0.988% in assay [2].

`CN1CCN(c2cc(CCNC(=O)C3CCC3)nc(C3CC3)n2)CC1`: the Percent Effect was -3.83% in assay [1] and -18.7% in assay [2].

On to `Cc1ccc(CNC(=O)NCc2cccnc2N(C)C)s1`, for which the Percent Effect was -3.67% in assay [1] and 1.79% in assay [2].

For the compound `O=C(c1cc(COc2ccc3c(c2)OCO3)[nH]n1)N1CC=CC1CO` (centres undefined), the values for the Percent Effect in assay [1] and in assay [2] were 1.75% and -30.9%, respectively.

As to `Cc1cc(CN(C)C(=O)NC(C)c2nncn2C)no1` (centres undefined), the Percent Effect in assay [1] was -3.43%; in assay [2] it was 6.65%.

As to `Cn1ccnc1-c1cccc(NC(=O)NCCCO)c1`, the Percent Effect is -2.56% in assay [1] and -54.8% in assay [2].

As to `c1nc2n(n1)CC(NCc1nc(-c3ccsc3)no1)CC2` (centres undefined), the values for the Percent Effect in assay [1] and in assay [2] were 4.69% and 10.5%, respectively.

For `CC(=O)N1CCCN(C(=O)c2cnc3n[nH]c(C)c3c2)CC1`, the results for the Percent Effect in assay [1] and in assay [2] were -0.871% and 19.4%, respectively.

Turning to `CN(Cc1cc(-c2ccccc2)no1)C1CCCN(c2cccnn2)C1` (centres undefined), the Percent Effect in assay [1] was -2.03%; in assay [2], -0.584%.

As for `Cc1ccc(NC(=O)NC(C)C(=O)N2CCS(=O)(=O)CC2)cc1` (centres undefined), the Percent Effect was 1.19% in assay [1] and 12.8% in assay [2].

As for `CCn1cnnc1CNC(=O)N(C)Cc1ccc(F)c(F)c1`, the results for the Percent Effect in assay [1] and in assay [2] were -2.12% and 18.2%, respectively.

The record behind these values is ChEMBL document CHEMBL3988442, “University of Dundee, Small-Polar-MMV Screening Library” (2021).
